Results: PubChem BioAssay AID1159580 (chemical genetic matrix, 2015)
Screen size: about 5,500 compounds; about 2,000 (36%) were called active. Inconclusive results (about 18%) are left out. Rule as the data show it: active = normalized growth mostly below about 0.91 (no sharp cut-off); inconclusive = no clear call, values can overlap the other calls; inactive = mostly above about 0.92. The list shows a part of the results.

Assay: chemical genetic growth profiling, strain panel (AID 1159580);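 also: tested at 20 µM; growth read once vehicle control cultures reached saturation at 30 °C; 1 = growth at the plate median or of vehicle wells; lower values mean less growth of the strain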
Conditions: S. cerevisiae deletion strains, growth OD

Measured: normalized growth

CN1CC[C@@]2(C)c3cc(O)ccc3N(C)C12 (stereo partly specified)
inactive: locus YAL040C, strain CLN3, stronger effect = lower value 0.971 | locus YCL061C, strain MRC1 (second series), stronger effect = lower value 0.995 | locus YDR150W, strain NUM1, stronger effect = lower value 0.977 | locus YDR363W, strain ESC2, stronger effect = lower value 1.02 | locus YER002W, strain NOP16, stronger effect = lower value 0.998 | locus YGR078C, strain PAC10, stronger effect = lower value 0.982 | locus YGR229C, strain SMI1, stronger effect = lower value 1.03 | locus YJR075W, strain HOC1, stronger effect = lower value 1.01 | locus YMR263W, strain SAP30, stronger effect = lower value 0.993 | locus YMR307W, strain GAS1, stronger effect = lower value 1.02 | locus YNL153C, strain GIM3, stronger effect = lower value 0.941 | locus YNL175C, strain NOP13, stronger effect = lower value 0.989 | locus YNL197C, strain WHI3, stronger effect = lower value 0.969 | locus YNL224C, strain SQS1, stronger effect = lower value 1.02 | locus YOR083W, strain WHI5 (second series), stronger effect = lower value 0.975 | locus YPL055C, strain LGE1, stronger effect = lower value 0.985
